Laboratory results from PubChem BioAssay AID720517 (National Center for Advancing Translational Sciences (NCATS), 2013).
Inconclusive results are not listed. Activity calls are given as the source filed them. Calls come from the whole dose curve; as a rule, active = well fitted activation curve with a large enough effect; inconclusive = small, poorly fitted or top-dose-only effect; inactive = flat fitted curve, though single readings scatter.

Assay: qHTS for Inhibitors of Cell Surface uPA Generation: FP59 Counterscreen for Cherry-picked Compounds; note: 0% is about no effect
Conditions: FP59 anthrax toxin cytotoxicity counterscreen, cells; series mostly up to 115 µM; activity (protection from FP59): at the top concentration
With `COc1cccc(CN(C)C(=O)c2cc(S(=O)(=O)N3CCCC3)ccc2C)c1OC` the “activity (protection from FP59)” value was -1.14% (inactive).
In the case of `CCN(c1ccc(OC)cc1)S(=O)(=O)c1ccc2c(c1)NC(=O)CS2`, the “activity (protection from FP59)” value is reported as -0.559% (inactive).
In the case of `CCN1CCN(Cc2ccc(NC(=O)c3cc(NC(=O)c4cncc(-c5cccs5)c4)cc(OC)c3)cc2C(F)(F)F)CC1`, the “activity (protection from FP59)” value is reported as 0.284% (inactive).
With `Cc1ccc(-c2nc(CS(=O)(=O)CC(=O)NCc3cccc(F)c3)c(C)o2)cc1` the “activity (protection from FP59)” value was -1.37% (inactive).
For `CCCCN(C(=O)c1cnccn1)c1c(N)n(CCC)c(=O)[nH]c1=O`, the “activity (protection from FP59)” value was -1.49% (inactive).
In the case of `Clc1ccc(-c2nc3ccccn3c2CN2CCSCC2)cc1`, the “activity (protection from FP59)” value is reported as 1.45% (inactive).
For `CCO[C@H]1OC(C(=O)N2CCCCCCC2)=C[C@@H](c2ccc(C(F)(F)F)cc2)[C@@H]1CCCO`, the “activity (protection from FP59)” value was 1.06% (inactive).
With `COc1cccc2c1Oc1ncccc1N(C(=O)CCC(=O)NCc1ccc(C)cc1)C2` the “activity (protection from FP59)” value was -1.2% (inactive).
For `COc1ccc(NC(=O)CN2C(=O)CSc3ncccc32)cc1`, the “activity (protection from FP59)” value was -1.3% (inactive).
For `O=C1CCCc2ccccc2N1Cc1ccc(F)cc1`, the “activity (protection from FP59)” value was -1.29% (inactive).
For `Cc1c(NC(=O)C(C)OC(=O)CCC2CCCC2)c(=O)n(-c2ccccc2)n1C` (stereo unspecified), the “activity (protection from FP59)” value was -1.45% (inactive).
In the case of `CSc1ccccc1OCc1cc(C(=O)NCCCn2nc(C)cc2C)no1`, the “activity (protection from FP59)” value is reported as -1.14% (inactive).
With `COc1ccccc1-c1ccc(SCC(=O)NCCc2ccccc2)nn1` the “activity (protection from FP59)” value was -1.22% (inactive).
In the case of `Cc1cc(C)c(S(=O)(=O)N2CCCOC2CNC(=O)C(=O)NCc2cccs2)c(C)c1` (stereo unspecified), the “activity (protection from FP59)” value is reported as -1.06% (inactive).
With `C[C@H](CO)N1C[C@H](C)[C@@H](CN(C)C(=O)Nc2ccccc2)Oc2ccc(NC(=O)Cn3cnnn3)cc2C1=O` the “activity (protection from FP59)” value was -1.34% (inactive).
With `Cc1ccccc1C(=O)Nc1ccccc1N1CCCCC1` the “activity (protection from FP59)” value was -0.905% (inactive).
